Among all 330,000 compounds or so, about 1,900 (0.58%) were called active. Another 4% or so got no clear call; they are omitted. Not all results are given here. Entries with a potency or affinity are not part of this list. Values without a mark were called inactive. Cut-off read from the data, not from the text of the source: inconclusive = inhibition above about 70% without an active follow-up result; inactive = below that.

The nature of this test: M. tuberculosis growth inhibition, HTS (AID 449762).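 Note: bacterial growth assessed after seven days of incubation.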 The conditions noted are these: M. tuberculosis H37Rv growth inhibition, 7H9 media; at 25 µM; stronger effect = higher value.
With `Cc1ccc(C[n+]2ccccc2)cc1`, the inhibition was -0.58%.
As to `Cc1nc2ccccn2c1P(=Nc1ccccc1)(N(C)C)N(C)C`, the inhibition is -7.51%.
With `COC(=O)[C@@H]1C[C@@]2(O)[C@@H](O)[C@@H](O)[C@@H](O)C[C@H]2N1Cc1ccc(C(F)(F)F)cc1` the figure was -13%; with `CCOC(=O)c1ccc(-c2c(-c3ccc4c(c3)OCO4)noc2-c2ccsc2)cc1F`, 7.75%.
With `CCOC(=O)c1ccc(-c2c(-c3cc(OC)c(OC)c(OC)c3)noc2C)cc1F` the figure was 8.43%; with `CCCOc1ccc(N2CC(C(=O)Nc3ncccc3C)CC2=O)cc1` (configuration not stated), 25.7%.
With `O=C1CCc2cc(S(=O)(=O)NC(Cc3ccccc3)C(=O)NCCC3=CCCCC3)ccc2N1` (configuration not stated), the inhibition was -6.41%.
The result for `COc1ccccc1Cn1c(=S)[nH]c2cc(C(=O)NCC3CCCO3)ccc2c1=O` (configuration not stated) reads 2.37%; that for `CC(=O)N1CCc2c(sc(NC(=O)C3CC3)c2-c2nc3ccccc3s2)C1`, 15.3%; that for `CC(=O)Nc1scc(C)c1-c1nc2ccccc2s1`, 26%.
With `Cc1ccccc1NC(=O)Cn1c(C)nc2ccc(NC(=O)C3CC3)cc2c1=O` the figure was 2.87%; with `NS(=O)(=O)c1ccc(N2N=C(c3ccccc3)CC2c2ccccc2)cc1` (configuration not stated), 16.9%; with `NS(=O)(=O)c1ccc(N2N=C(c3ccccc3)CC2c2ccc(F)cc2)cc1` (configuration not stated), 12.8%.
With `O=C(O)c1ccccc1C(=O)NCCc1c(C(=O)O)[nH]c2ccc(Cl)cc12` the figure was 7.67%; with `COc1cccc(NC(=O)CSc2nc3ccccc3c(=O)n2CCCC(=O)NCCCN2CCOCC2)c1`, -10.7%.
`CCOC(=O)c1ccc(NC(=S)NCCc2ccc(OC)c(OC)c2)cc1`: the inhibition was 47.4%.
Consider `CCOC(=O)c1ccc(NC(=O)Nc2ccc(F)cc2)cc1`, for which the inhibition is 0.77%.
`O=C(O)C1CCN(c2ccc(S(=O)(=O)N3CCOCC3)cc2[N+](=O)[O-])CC1`: the inhibition was -9.82%.
On to `Cn1cnc(C(=O)NC2CCN(C(=O)OC(C)(C)C)CC2)c1C(=O)NC1CCN(C(=O)OC(C)(C)C)CC1`, for which the inhibition was -7.54%.
The result for `CCn1c(N2CCN(C(=O)/C=C/c3ccccc3)CC2)nc2ccccc21` reads 6.08%.
Turning to `CC(C)Cn1c(N2CCN(C(=O)c3cccs3)CC2)nc2ccccc21`, the inhibition was -9%.
With `CSc1nc2ccccc2n1CC(=O)Nc1c(C)n(C)n(-c2ccccc2)c1=O` the figure was -4.84%.
The result for `CCOc1ccc(CN2C(=O)c3ccccc3C2C(=O)NC(C)CC)cc1OC` (configuration not stated) reads 2.03%; that for `O=C(NCc1ccco1)c1ccc(-c2ccccc2Cl)o1`, -1.96%.
With `COc1ccc(CCC(=O)OC(C)C(=O)c2ccc(C)cc2)cc1` (configuration not stated) the figure was -2.54%.
In the case of `Cc1noc2ncnc(Sc3c(Cl)cccc3Cl)c12`, the inhibition was 47.8%.
The result for `COc1ccc(Sc2ncnc3onc(C)c23)cc1` reads 3.37%.
With `O=C(O)/C=C/C(=O)Nc1ccccc1-c1ccccc1NC(=O)/C=C/C(=O)O` the figure was 3.08%; with `CCn1nc(C)c(CCC(=O)O)c1C`, 4.75%.
The result for `Cc1ccc(/C=C/C(=O)OCC(=O)NCCc2ccc(S(N)(=O)=O)cc2)o1` reads -0.03%.
`COc1cccc(/C=N/Nc2ncnc3scc(-c4ccccc4)c23)c1OC`: the inhibition is 8.3%.
As for `COc1ccc(/C=N/Nc2ncnc3scc(-c4ccccc4)c23)cc1OC`, the inhibition was -0.49%.
In the case of `CC1CCCCN1C(=O)Nc1ccccc1Cl` (configuration not stated), the inhibition is -0.25%.
With `O=S(=O)(c1ccc(S(=O)(=O)N2CCN3CCCC3C2)cc1)N1CCCC1` (configuration not stated) the figure was -15.1%; with `CCOC(=O)c1sc(NC(=O)CSc2nc3ccccc3s2)c(C(=O)OCC)c1C`, 12.6%; with `CCc1c(O)cc2n(c1=O)-c1ccc(Cl)cc1C2(C)C`, -2.84%.
With `Cc1c(O)cc2n(c1=O)-c1ccc(Cl)cc1C2(C)C` the figure was -11.1%; with `Cc1ccsc1C1Nc2ccc3ncccc3c2C2=C1C(=O)CCC2` (configuration not stated), 2.32%; with `O=C(Nc1ccc(Cl)cn1)Nc1ccccc1F`, -4.27%.
With `C=CCn1c(=NC(=O)c2cc(Cl)sc2Cl)sc2cc(S(N)(=O)=O)ccc21` the figure was -3.02%; with `COCCn1c(=NC(=O)c2cc(Cl)sc2Cl)sc2cc(S(N)(=O)=O)ccc21`, -0.08%; with `Oc1ccccc1CN1CCN(C(O)(c2ccccc2)c2ccccc2)CC1`, 12.9%.
As to `N/C(=N\OC(=O)c1cc(Cl)ccc1Cl)c1ccccn1`, the inhibition was 30%.
The result for `COc1cc(OC)c(C(=O)O/N=C(\N)c2ccccn2)cc1OC` reads 7.81%.
The result for `C=CC[C@@H](CC(=O)N[C@@H](CO)Cc1ccccc1)C(=O)N[C@H](COC(=O)[C@@H](CC=C)Cc1ccc(F)cc1)C(C)(C)C` reads -11%; that for `CCc1ccc(/C=C2/C(=O)N(c3ccccc3)C(=S)N2CC(=O)OC)s1`, 10.2%.
With `CCc1ccc(/C=C2/C(=O)N(CC)C(=S)N2C)s1` the figure was 12.3%.
For `O=c1cc(CSc2ccc([N+](=O)[O-])cc2)nc2sccn12`, the inhibition was -11.9%.
With `O=C(NCCCN1CCCC1)c1cc2c(Cl)nc3ccccc3c2s1` the figure was 9.47%.
As to `CCN(CC)CCCNC(=O)c1cc2c(Cl)nc3ccccc3c2s1`, the inhibition was 5.92%.
On to `O=[N+]([O-])c1ccc(C(=S)N2CCN(Cc3ccccc3)CC2)cc1`, for which the inhibition is 6.67%.
The result for `CCCCOC(=O)Nc1ccc(S(=O)(=O)Nc2nc(C)cc(C)n2)cc1` reads 0.81%; that for `CCCCOC(=O)Nc1ccc(S(=O)(=O)Nc2cc(C)nc(C)n2)cc1`, 50.1%.
The result for `O=C(CSC(=S)N1CCCCC1)c1ccccc1` reads 69.2%.
Consider `Cc1oc2cc(O)ccc2c(=O)c1-c1cnn(-c2ccccc2)c1`, for which the inhibition is -3.21%.
The result for `O=c1c(-c2ccc(O)cc2)coc2cc(O)ccc12` reads 3.16%; that for `CCc1ccc(-c2cc(C(=O)Nc3c(C)n(C)n(-c4ccccc4)c3=O)c3ccccc3n2)s1`, 5.93%; that for `Cc1[nH]n(-c2ccccc2)c(=O)c1/C=N/N(c1ccccc1)c1ccccc1`, 62.4%.
The result for `CCCC(=O)N/C(N)=N/c1nc(C)c2cc(C)ccc2n1` reads 45.9%; that for `Cc1cc2nc(/N=C(\N)NC(=O)N3c4ccccc4Sc4ccccc43)nc(C)c2cc1C`, -0.79%.
With `Cc1ccc2nc(N=C(N)N)nc(C)c2c1` the figure was 12.5%; with `CCC(=O)N/C(N)=N/c1nc(C)c2cc(C)c(C)cc2n1`, 7.41%; with `COc1ccc(C(=O)Nc2cnccn2)cc1[N+](=O)[O-]`, -6.82%.
In the case of `O=C(CCN1C(=O)c2ccccc2C1=O)Nc1nc2ccccc2s1`, the inhibition was 10.8%.
The result for `NC(=O)[C@@H]1CC2(CC(c3cccc(NC(=O)[C@H]4CCC(=O)N4)c3)=NO2)CN1C(=O)COc1ccc(Cl)cc1` (some centres not stated) reads 0.87%; that for `Cc1cccc(C(=O)Nc2cccc3cccnc23)c1`, 25.4%; that for `O=C(CSCc1ccccc1Cl)Nc1c[nH]c(=O)[nH]c1=O`, 1.55%.
With `CC(O)CNc1nc2c(c(=O)n(Cc3ccc(Cl)c(Cl)c3)c(=O)n2C)n1C` (configuration not stated) the figure was 6.85%; with `Cn1c(NCC(O)c2ccccc2)nc2c1c(=O)n(Cc1ccc(Cl)cc1)c(=O)n2C` (configuration not stated), 48.9%.
Regarding `CCOC(=O)c1ccc(COC(=O)CNC(=O)CNC(=O)Cc2ccccc2)cc1`, the inhibition was -12.4%.
With `COc1cc(OC)c(NC(=O)CCCNC(=O)Cn2cnc3sc(C)c(C)c3c2=O)cc1Cl` the figure was -3.56%; with `CCN(CC(=O)Nc1ccc(NC(C)=O)cc1)C(=O)c1ccccc1SCC(=O)N1CCCC1`, 6.02%.
Consider `O=C(NCCOc1ccccc1F)c1cccc(S(=O)(=O)N2CCN(c3ccccc3)CC2)c1`, for which the inhibition is 4.44%.
Regarding `c1ccc2nc(-c3ccncc3)ccc2c1`, the inhibition was -14.1%.
The result for `c1ccc(-c2ccc3ccccc3n2)cc1` reads -0.21%.
With `Cc1cc(C)c(C#N)c(SCC(=O)c2cc(C)n(CCc3ccccc3)c2C)n1` the figure was -0.68%; with `O=C(NCCCN1CCOCC1)c1ccc(Sc2ccc(F)cc2)c([N+](=O)[O-])c1`, -0.04%.
The result for `COc1ccc(NC(=O)CNC(=O)C2CCCCC2)cc1` reads 13.5%.
`NS(=O)(=O)c1ccc(NC(=O)CSC2CCCCC2)cc1`: the inhibition was -6.63%.
With `CCC(C)NC(=O)CN1C(=O)NC2(CCOc3ccccc32)C1=O` (configuration not stated) the figure was 7.03%.
With `CC(C)C1(C(C)C)OC(=O)c2ccccc21` the figure was 0.62%; with `CCCn1ncc(CN2CCC(Cc3cccc(F)c3)(C(=O)OCC)CC2)c1C`, -1.6%.
The result for `COc1ccc(OCC(O)Cn2c(=N)n(Cc3ccccc3)c3ccccc32)cc1` (configuration not stated) reads 26.5%; that for `N=c1n(Cc2ccccc2)c2ccccc2n1CC(O)COc1ccccc1` (configuration not stated), 14.3%; that for `CC(=O)CCC(=O)N1CCCC(CNC(=O)c2ccc(-c3ccccc3)cc2)C1` (configuration not stated), -4.64%.
`CSCC(=O)N1CCCC(CNC(=O)c2ccc(-c3ccccc3)cc2)C1` (configuration not stated): the inhibition is 3.04%.
As to `CC(C)(C)OC(=O)C[C@H]1C/C=C\C[C@H](CC(=O)NCCO)C(=O)NC[C@H](c2ccccc2)OC1=O`, the inhibition was -2.46%.
With `COc1cccc(N(C(=O)CNC(=O)c2ccco2)C(C(=O)NC2CCCC2)c2ccncc2)c1` (configuration not stated) the figure was 0.28%; with `O=C(O)CCCn1cc(NC(=O)COc2ccccc2)cn1`, 1.85%; with `Clc1ccc(SCCn2ccnc2)cc1`, -6.09%.
For the molecule `O=C(Cc1ccc(Cl)cc1)NCCCn1ccnc1`, the inhibition was 0.59%.
The result for `CCNCCNC(=O)c1c(O)c2c([nH]c1=O)CCCC2` reads -0.1%.

By inhibition is commonly meant the change of the read-out against control, counted positive when it falls.

Source of the values: PubChem BioAssay AID449762 (Southern Research Specialized Biocontainment Screening …, 2010).
